Rab9 prom act: activators of Rab9 promoter | Huh7 Rab9 promoter-luciferase reporter, luminescence, 24 h | Potency, µM (top dose mostly 9.22 µM), most hits filed as activators | hit rate 2.8% among 320,000 | AID 485297; also: nearly all actives have a fitted effect of over 60% in size
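Huh7 cells stably carrying a Rab9 promoter-luciferase reporter, 1500 cells per well in OP-MEM I with 10% FBS, treated with compound 24 hours at 37C. Luciferase activity read by luminescence after 10 minutes with Amplite reagent.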
SMN2 splice up: increases expression of the SMN2 splice variant | HEK293 SMN2-luciferase splicing reporter, luminescence, 30-36 h | Potency, µM (series often up to 46.1 µM), hits mostly activators | hit rate 2.8% among 210,000; also: nearly all actives have a fitted effect of over 55% in size
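HEK293 cells carry an SMN2 minigene-luciferase reporter in which exon 7 inclusion puts luciferase in frame. Cells were seeded at 2000 cells/well, attached for 10-12 hours, then exposed to compounds for 30-36 hours at 37C before ONE-Glo luminescence.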
ELG1 genotox: inducers of genotoxicity in HEK293T ELG1-luciferase cells; HEK293T ELG1-luciferase reporter, luminescence, 16 h; Potency, µM (highest dose often 46 µM), most hits filed as activators; hit rate 1.3% among 330,000; AID 504466; also: nearly all actives have a fitted effect of over 60% in size
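Cells (2,000/well) expressing the ELG1-luciferase fusion are dosed by pin tool and kept 16 hr at 37 °C, 5% CO2. Signal comes from ONE-Glo luciferase reagent after 30 min at room temperature.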
NPC1 promoter act: activates the NPC1 promoter; Huh7 NPC1 promoter luciferase reporter, 24 h; Potency, µM (series often up to 9.22 µM), most hits filed as activators; hit rate 2.4% among 320,000; AID 485313; also: nearly all actives have a fitted effect of over 60% in size
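Cells: Huh7 expressing luciferase under the NPC1 promoter, 1500/well. Seeded 2 h, compound added, incubated 24 h at 37 °C. Luciferase reagent, 10 min ambient, then luminescence.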
FLuc counter: inhibits or activates purified firefly luciferase, miR-21 counter-screen; hit rate 6.9% among 360,000; P08659; Potency, µM (series often up to 57.5 µM), most hits filed as inhibitors; purified FLuc, Km substrates, luminescence inhibition; also: nearly all actives have a fitted effect of over 55% in size
Target sequence (P08659 whole entry, looked up): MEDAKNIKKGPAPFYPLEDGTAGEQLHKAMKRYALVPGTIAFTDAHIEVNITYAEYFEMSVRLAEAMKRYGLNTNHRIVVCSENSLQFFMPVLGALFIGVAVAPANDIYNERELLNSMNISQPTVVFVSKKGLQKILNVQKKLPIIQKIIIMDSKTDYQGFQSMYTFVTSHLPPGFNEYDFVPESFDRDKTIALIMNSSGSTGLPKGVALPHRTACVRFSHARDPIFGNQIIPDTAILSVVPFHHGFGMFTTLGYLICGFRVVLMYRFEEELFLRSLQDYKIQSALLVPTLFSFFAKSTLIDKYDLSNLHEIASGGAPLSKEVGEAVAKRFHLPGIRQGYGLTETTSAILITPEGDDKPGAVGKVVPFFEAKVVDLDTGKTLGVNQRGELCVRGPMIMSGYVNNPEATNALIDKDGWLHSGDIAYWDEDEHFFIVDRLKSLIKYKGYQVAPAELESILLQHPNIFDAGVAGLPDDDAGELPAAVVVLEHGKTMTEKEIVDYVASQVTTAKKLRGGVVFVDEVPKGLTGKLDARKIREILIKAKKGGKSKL
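Purified P. pyralis luciferase (10nM final) with 10uM D-luciferin and 10uM ATP (Km levels) in 50mM Tris acetate pH 7.5, 10mM Mg acetate, 0.01% Tween-20, 0.05% BSA; qHTS 6-point titration, ~60 µM downward; luminescence read.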
ELG1 repair inh: blocks ELG1-dependent DNA repair in HEK293T cells; HEK293T ELG1-luciferase reporter, luminescence, 16 h; DNA damage induced by 5-fluorouridine; Potency, µM (highest dose often 46.1 µM), actives largely listed as inhibitors; hit rate 2.3% among 330,000; also: nearly all actives have a fitted effect of over 55% in size
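Luminescence from the luciferase reporter, measured 30 min after ONE-Glo reagent at room temperature, was the read-out. Beforehand, 2,000 cells per well were exposed for 16 hr at 37 °C to 5-fluorouridine together with compound or vehicle.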
Of the large screens only hits and unclear results are named; the others gave an inactive call. A selection: hits, their analogues and other compounds. The true share with any hit is near 9.2%. Calls follow the shape of the dose curve; as a rule, active = well fitted curve in the direction sought with a large enough effect; inconclusive = small, poorly fitted or top-dose-only effect, or another doubt; inactive = no such curve, though single readings can be large; an effect the other way counts as inactive or inconclusive.

CC(=O)Nc1ccc(/C=C/c2nc(-c3ccccc3O)n[nH]2)cc1	Rab9 prom act 3.55µM, ELG1 genotox inconclusive, NPC1 promoter act inconclusive, FLuc counter inconclusive, ELG1 repair inh inconclusive (no result: SMN2 splice up)
O=C1C(Nc2ccc(O)cc2)=C/C(=N/S(=O)(=O)c2cccs2)c2ccccc21	FLuc counter inconclusive, ELG1 repair inh 6.5µM
Cc1ccc(CNC(=O)CCC2CCCN(C(=O)c3ccc4c(c3)OCO4)C2)o1 (stereo not drawn)	none (no result: SMN2 splice up)
Cc1onc(-c2ccccc2Cl)c1C(=O)O/N=C(\N)c1ccccc1	none (no result: SMN2 splice up)
O=C(CCN1CCN(C(=O)c2ccccc2)CC1)c1ccc(Br)cc1	none (no result: SMN2 splice up)
COc1ccc(CNC(=O)C(C)n2nc(C)c3sc4ccccc4c3c2=O)cc1OC (stereo not drawn)	none (no result: Rab9 prom act, SMN2 splice up, ELG1 genotox, NPC1 promoter act, ELG1 repair inh)
CCc1cccc(C)c1NC(=O)c1nc2ccccc2nc1N1CCCCC1	none (no result: Rab9 prom act, SMN2 splice up, ELG1 genotox, NPC1 promoter act, ELG1 repair inh)
CC(C)(C)NC(=O)CN(Cc1ccccc1)S(=O)(=O)c1ccccc1	none (no result: SMN2 splice up)
C=CCc1cccc([C@@H]2[C@@H](C)CC[C@H]3C(=O)N4[C@@H](c5cc(OC)c(OC)c(OC)c5)c5[nH]c6ccccc6c5C[C@H]4C(=O)N23)c1	none
CC1CN(c2nc(-c3ccccc3)nc3ccccc23)CC(C)O1 (stereo not drawn)	ELG1 repair inh 13µM
COc1ccc(C(=O)c2c(C(F)(F)F)oc3c2C(=O)c2ccccc2C3=O)cc1OC	ELG1 repair inh 3.7µM
O=C(C[C@H]1C/C=C\CCC(=O)OC[C@H]2CCCN2C1=O)NCCO	none (no result: Rab9 prom act, SMN2 splice up, NPC1 promoter act, FLuc counter)
O=C(c1cncc(Br)c1)N1CCc2ccccc2C1	ELG1 repair inh 5.8µM
O=C(Nn1c(C2CCC2)nc2ccccc2c1=O)c1cccs1	none
Cc1ccc(S(=O)(=O)N2CCC(C(=O)N3CCC3)CC2)cc1	Rab9 prom act 3.2µM, NPC1 promoter act 2.2µM, FLuc counter 9.5µM, ELG1 repair inh inconclusive (no result: SMN2 splice up)
Cc1ccc(-n2cc(CNCCc3ncc(C)[nH]3)c(-c3ccc(F)cc3)n2)cc1	FLuc counter 27µM
O=c1c2ccccc2cnn1Cc1n[nH]c(=S)n1-c1ccccc1	none
CCOc1ccc2nc(SCC(=O)Nc3cccc(S(=O)(=O)NC4=NCCCCC4)c3)[nH]c2c1	FLuc counter 21µM, ELG1 repair inh inconclusive
CCCn1c2ccccc2c2cnn(CC(=O)NC3CCCC(C)C3C)c(=O)c21 (stereo not drawn)	none (no result: SMN2 splice up)
Cc1ccc(NC(=O)Cc2c(O)c3ccccc3[nH]c2=O)c(C)c1	FLuc counter 17µM (no result: SMN2 splice up)
O=C(/C=C/c1ccco1)NCc1ccc2c(c1)OCO2	FLuc counter inconclusive
CN(C)c1ccnc2sc(C(=O)c3ccc(Br)cc3)c(N)c12	Rab9 prom act inconclusive, SMN2 splice up 22µM, NPC1 promoter act inconclusive, FLuc counter inconclusive, ELG1 repair inh inconclusive
COc1cc(SC)ccc1C(=O)Nc1c(Cl)cncc1Cl	none
N#C/C(=C\c1ccc[nH]1)C(=O)c1ccccc1	FLuc counter 16.9µM, ELG1 repair inh inconclusive (no result: SMN2 splice up)
CCOC(=O)c1c(C)[nH]c(C)c1S(=O)(=O)N1CCCC(C(=O)N2CCN(c3ccccc3F)CC2)C1 (stereo not drawn)	none (no result: Rab9 prom act, SMN2 splice up, ELG1 genotox, NPC1 promoter act, ELG1 repair inh)
COc1ccc(-c2cc(C(=O)OCC(=O)Nc3cc(C)on3)c3ccccc3n2)cc1OC	FLuc counter inconclusive
O=C(Nc1cccc(-c2cn3ccccc3n2)c1)c1ccccc1	Rab9 prom act inconclusive, SMN2 splice up inconclusive, FLuc counter 4.8µM, ELG1 repair inh inconclusive
C=CCN1C(=O)CSc2ccc(C(=O)NCc3cccs3)cc21	none
O=C(C[n+]1ccc(/C=N/O)cc1)NC1CCCCC1	none
Clc1ccc(OCc2cn3ccccc3n2)c2ncccc12	Rab9 prom act 2.82µM, ELG1 genotox inconclusive, NPC1 promoter act 3.55µM, FLuc counter 12µM, ELG1 repair inh inconclusive (no result: SMN2 splice up)
O=C(NCC1CC1)c1ccccc1Cl	none (no result: SMN2 splice up)
O=C(CNc1ccc(Br)cc1)c1ccccc1	ELG1 genotox inconclusive, FLuc counter inconclusive, ELG1 repair inh inconclusive
CCOc1ccc(/C=C2\CCc3ccccc3C2=O)cc1	Rab9 prom act 1.1µM, ELG1 genotox inconclusive, NPC1 promoter act 2.8µM, FLuc counter 0.3µM, ELG1 repair inh inconclusive (no result: SMN2 splice up)

Screening results from PubChem BioAssay.
